Assay outcomes from PubChem.
Compounds with a hit are over-represented: about 11% of the library has one in this group of screens.
NS1 inh – inhibitors of influenza NS1 protein function. 270,000 compounds, 0.4% hits. Potency, µM (highest dose often 46.1 µM). AID 2326; calls by dose curve; also: actives are rising curves; nearly all actives have a fitted effect of over 50% in size
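OD600 was taken as the measure of yeast growth restored by compound in an NS1-expressing S. cerevisiae strain. Cells had been washed out of glucose medium and diluted 1:100 into galactose -URA medium, pH 6.0.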
Pf growth 48h – inhibits P. falciparum growth in the first generation, 48 h | Potency, µM (titrated, usually from 28.7 µM), actives largely listed as inhibitors | 310,000 compounds, 5.9% hits | P. falciparum luciferase growth in erythrocytes, 48 h
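Here the parasites carry a stable luciferase gene and grow inside erythrocytes in Albumax-based RPMI medium with compound for one erythrocytic cycle. Activity is scored as loss of luminescent signal.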
AMA1 RON2 block – AMA1-RON2 (P. falciparum) interaction inhibition; AlphaScreen AMA1-biotinylated RON2 peptide binding; Potency, µM (series often up to 58.2 µM), hits mostly inhibitors; 360,000 compounds, 0.2% hits; also: nearly all actives have a fitted effect of over 45% in size
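AMA1 (3D7) with his tag at 25 nM final met compounds first, then biotinylated RON2 peptide at 25 nM; detection used donor plus acceptor beads, 10 µg/mL apiece, read by AlphaScreen after 30 min at room temperature.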
Sm TGR inh – S. mansoni TGR enzyme inhibition. 360,000 compounds, 3% hits. Potency, µM (series often up to 114 µM), hits mostly inhibitors. Q962Y6. purified TGR, DTNB reduction, TNB absorbance 405 nm; also: nearly all actives have a fitted effect of over 60% in size
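First, TGR (20 nM dispensed) and NADPH were mixed with compound. Second, a 15 min room-temperature incubation followed. Third, further NADPH and then DTNB were added to start the reaction. Finally, TNB absorbance was monitored kinetically.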
Pf growth 96h – P. falciparum growth inhibition at 96 hours; AID 504834; P. falciparum luciferase reporter growth, 96 h; Potency, µM (doses to about 28.7 µM), hits mostly inhibitors; 320,000 compounds, 6.9% hits
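Two parasite generations (96 h, 37 C, 5% CO2) of compound exposure in infected erythrocytes (0.05% parasitemia, 2% hematocrit). Luciferase-reporter P. falciparum; decreased luminescence indicates inhibited growth, aimed at apicoplast-acting delayed death.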
Hits are given with their value; i = inactive; ? = inconclusive; nt = no result shown; ! = a repeat was not active; [ ] = another dose, or the depositor's remark. Unless noted, calls follow the shape of the dose curve; as a rule, active = well fitted curve in the direction sought with a large enough effect; inconclusive = small, poorly fitted or top-dose-only effect, or another doubt; inactive = no such curve, though single readings can be large; an effect the other way counts as inactive or inconclusive.

SMILES	NS1 inh	Pf growth 48h	AMA1 RON2 block	Sm TGR inh	Pf growth 96h
CCOc1ccc(OCC)c(S(=O)(=O)n2ccnc2C)c1	i	i	i	i	?
CCc1ccc2c(CN3CCN(S(=O)(=O)c4ccc5c(c4)OCCO5)CC3)cc(=O)oc2c1	i	9.3µM	i	i	?
Cc1cc(C2=NNC(=NCc3ccccc3)SC2)c(C)n1-c1c(C)n(C)n(-c2ccccc2)c1=O	i	12µM	i	i	?
Cc1ccc(NC(=O)CN(C)C(=O)c2ccc(Sc3nncn3C)c([N+](=O)[O-])c2)cc1	nt	i	i	i	?
CSc1ncc(C(=O)Nc2cc(C)ccc2C)c(C)n1	i	i	i	i	?
O=C(c1cccc(Cl)c1)N1CCC2CC1c1cc(N3CCOCC3)ccc12 (stereo not given)	nt	nt	i	nt	nt
COc1ccc(Cl)cc1NC(=O)Cn1ccn(-c2cc(C)cc(C)c2)c(=O)c1=O	nt	nt	nt	i	nt
COc1cc(/C=N/NC(N)=S)cc(Br)c1OCc1ccccc1F	i	i	i	i	i
CC(C)CCN1CCC(n2nccc2NC(=O)C2CCOC2)CC1 (stereo not given)	i	i	i	i	i
CCC(=O)Nc1ccc(-c2nnc(-c3ccccc3)o2)cc1	i	i	i	i	i
Cc1ccc(NC(=O)C(c2ccccc2)N2CCN(CC(=O)NC3CC3)CC2)cc1Cl (stereo not given)	nt	5.22µM	i	i	?
CC(=O)Nc1ccc(C=CC=Cc2cccc([N+](=O)[O-])c2)cc1	nt	nt	i	nt	nt
C/C(=C\c1ccc(Cl)cc1)C(=O)c1c(C)cc(C)[nH]c1=O	?	i	i	i	?
O=C(c1cc(-c2ccco2)on1)N1CCN(c2ccccc2)CC1	i	i	i	i	?
c1ccc(OCCOCCN2CCN(C(c3ccccc3)c3ccccc3)CC2)cc1	i	?	?	i	i
CC(C)Cn1c(=O)c2sccc2n2c(CCCC(=O)N3CCN(c4ccc(F)cc4)CC3)nnc12	nt	nt	nt	i	nt
Cn1c(=O)c(=O)n(C)c2cc(C(=O)NCc3ccccc3Cl)ccc21	nt	nt	nt	i	nt
Cc1cc(=O)oc2cc(NC(=S)NCc3cccnc3)ccc12	i	i	i	39.8µM	?
CC1S/C(=N\N=C\c2cccc([N+](=O)[O-])c2)N(C(C)(C)C)C1=O (stereo not given)	i	?	?	i	i
CC(C)c1ccc(C(=O)N2CCCC(c3cc(C(=O)Nc4ccccc4Cl)no3)C2)cc1 (stereo not given)	nt	nt	i	nt	nt
CCCCCc1cc(=O)oc2c(C(CCN3CCCC(C)C3)c3ccc(OC)cc3)c(OC)cc(OC)c12 (stereo not given)	i	?	i	i	3.3µM
O=S(=O)(NC1CCCCC1N1CCN(c2ccc(F)cc2)CC1)c1ccc(Cl)cc1 (stereo not given)	i	13.1µM	i	i	?
Cc1cc(C)c(C2=CC(=O)C[C@H](c3ccc4c(c3)OCO4)C2)c(C)c1	nt	i	i	i	?
COc1ccc(F)c(CN2CCC(N3CCC(C(=O)N4CCOCC4)CC3)CC2)c1	i	i	i	nt	i
COc1ccccc1N1CCN(C(=O)Cn2ncc3ccsc3c2=O)CC1	nt	nt	nt	i	nt
SMILES	NS1 inh	Pf growth 48h	AMA1 RON2 block	Sm TGR inh	Pf growth 96h
Cc1cccc(CN2CCCC(C(=O)Nc3ccc(-c4cscn4)cc3)C2)c1 (stereo not given)	i	?	i	i	9.28µM
C#CCOCCOCCOCCNc1nc(N2CCN(C(=O)CCCCCCCCCCNC(=O)[C@H]([C@@H](C)CC)n3cc(CCCCN=C(N)N)nn3)CC2)nc(N2CCN(C(=O)CCCCCCCCCCNC(=O)[C@H](CCCN=C(N)N)n3cc(C[C@@H](C)CC)nn3)CC2)n1	nt	4.7µM	nt	?	5.2µM
CCOC(=O)c1c(NC(=O)CN2C(=O)NC3(CCC(C)CC3)C2=O)sc(C(=O)N(C)C)c1C (stereo not given)	nt	?	i	i	?
COc1ccc(N(CC(=O)NCCc2cccc(C)c2)S(=O)(=O)c2c(C)noc2C)cc1	i	?	i	i	2.6µM
CCOC(=O)c1cnc(-n2nc(C)cc2C)nc1NCCO	i	?	i	i	i
CN(C)c1cc[n+](CC(=O)Nc2c(Cl)cc(Cl)cc2Cl)cc1	i	i	i	39.8µM	i
COCCCNc1nc(N)c([N+](=O)[O-])c(N2CCCCCC2)n1	i	?	i	i	i
CN(CCc1ccccn1)C1CCCN(S(=O)(=O)c2ccccc2)C1 (stereo not given)	i	i	i	i	i
O=C(c1ccco1)N1CCN(C(=O)c2cc(-c3ccncc3)nc3ccc(Br)cc23)CC1	i	nt	i	nt	nt
COC(=O)C1=C(C#N)NC(C)=C(C(=O)OC(C)C)C1c1cccc([N+](=O)[O-])c1 (stereo not given)	nt	7.6µM	nt	nt	1.2µM
Cc1ccc(-n2c(C)cc(/C=N/NC(=O)CN(c3ccc(C)cc3C)S(C)(=O)=O)c2C)cc1	i	12µM	i	i	?
COc1cccc(/C=N/NC(N)=S)c1OCc1ccccc1Cl	i	?	i	i	?
Cc1ccc(CNc2ccc(N3CCOCC3)c(Cl)c2)cc1	i	i	?	i	10.4µM
N#CSCC(=O)c1cccc2ccccc12	i	i	i	32µM	i
CCOc1ccc(OCc2ccc(C(=O)NC(C)C)o2)cc1	i	?	i	i	11.7µM
C=CCn1c(CCNC(=O)c2cccs2)nnc1SCC(=O)Nc1cccc(C(C)=O)c1	i	i	i	i	9.3µM
Cc1ccc2cc(CNC(C)C)c(=O)[nH]c2c1	i	nt	i	i[11.4 µM]	5.2µM
O=C(NCc1n[nH]c(=S)n1-c1ccc(Cl)c(Cl)c1)c1ccco1	i	?	i	i	15µM
COC(=O)c1cccc(Nc2nc(-c3cccnc3)nc3ccccc23)c1	i	?	i	i	?
COc1ccc(Cl)cc1C(=O)Nc1ccc(NC(=O)c2ccco2)cc1	i	?	i	i	2.1µM
Cc1nn(CCCC(=O)Nc2cccc(F)c2)c(=O)c2c1sc1ccccc12	nt	nt	nt	i	nt
CCCCCCN(C(=O)CCCCCN1C(=O)NC(c2ccc(-c3ccccc3)cc2)C(C(=O)OCc2ccccc2)=C1C)C(C(=O)NCCCC)C1CCCCC1 (stereo not given)	i	0.83µM	nt	i	2.6µM
CCCCN(C=O)c1c(CC)nc2ccc(C(=O)N3CCN(C(=O)c4ccco4)CC3)cn12	nt	nt	i	nt	nt
CCN1CCc2nc(NC(=O)CC(c3ccccc3)c3ccccc3)sc2C1	i	5.9µM	i	?	10µM
CCOC(=O)c1cnc(-n2nc(C)cc2C)nc1NNc1ncc(-c2ccccc2)cn1	i	3.29µM	i	i	1.65µM
C[C@@]12C(=O)N(CCc3c[nH]c4ccccc34)CC(=O)N1[C@H]1c3ccccc3OC[C@@H]1[C@@H]2c1ccccc1	nt	11.7µM	i	i	6.57µM
Cc1ccc(CNC(=O)c2nccnc2C(=O)O)cc1	i	i	i	i	4.7µM
